BJeLR lethal = BJeLR cell viability loss | 300,000 compounds, 0.17% hits | inhibition, % (test concentration not listed) | AID 1554 | BJeLR (HRASV12) viability, CellTiter-Glo ATP luminescence, 48 h; in the data active means inhibition above about 50%
PrPC TRFRET = cell surface PrPC inhibition, primary TR-FRET screen. TR-FRET read-out. P04156. AID 720596. 370,000 compounds, 0.43% hits. inhibition, % at 13.8 µM; in the data active means inhibition above about 24%; further: 0% = median of the test wells and 100% = reference compound wells
FBA Mtb inh = inhibitors of M. tuberculosis fructose-bisphosphate aldolase. P9WQA3. purified M. tuberculosis FBA, fluorescence read-out. inhibition, % at 1 µM. 360,000 compounds, 2.3% hits; in the data active means inhibition above about 27%;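 further: 0% = vehicle and 100% = reference inhibitor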
Target sequence (P9WQA3 whole entry, looked up): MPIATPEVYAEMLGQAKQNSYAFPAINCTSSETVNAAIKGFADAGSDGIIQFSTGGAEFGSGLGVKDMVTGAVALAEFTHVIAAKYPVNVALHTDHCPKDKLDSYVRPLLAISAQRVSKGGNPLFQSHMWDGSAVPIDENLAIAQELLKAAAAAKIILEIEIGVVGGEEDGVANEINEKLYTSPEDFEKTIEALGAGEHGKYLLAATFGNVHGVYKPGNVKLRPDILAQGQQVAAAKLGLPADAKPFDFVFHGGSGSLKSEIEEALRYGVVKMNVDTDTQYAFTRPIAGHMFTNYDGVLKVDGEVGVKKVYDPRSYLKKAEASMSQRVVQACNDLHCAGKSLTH
RecA intein inh = blocks M. tuberculosis RecA intein splicing | AID 2221 | 290,000 compounds, 0.75% hits | inhibition, % (no concentration beside the values) | cell-free RecA intein splicing, fluorescence; in the data active means inhibition above about 30%;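 further: 0% = vehicle wells and 100% = reference inhibitor control wells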
GDH-TPI inh = inhibits GDH-TPI coupling enzymes, artifact for Mtb FBA screen; GDH-TPI coupled enzyme counterscreen, NADH absorbance; inhibition, % at 4.8 µM; 360,000 compounds, 1.2% hits; AID 588335; in the data active means inhibition above about 30%;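 further: 0% = DMSO wells and 100% = wells lacking the enzyme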
Starred values were filed as active, the others as inactive; · = not tested or not shown; + = active, no number. A selection: hits, their analogues and other compounds. The true share with any hit is near 4.2%.

SMILES	BJeLR lethal	PrPC TRFRET	FBA Mtb inh	RecA intein inh	GDH-TPI inh
O=c1ccc2cc3ccoc3cc2o1	-3	7	3	·	3
CCCCn1c(=NC(C)=O)c(C#N)cc2c(=O)n3cccc(C)c3nc21	-3	3	102*	-2	0
CCOC(=O)/C(C#N)=C/N=c1ccc(C)cn1C	3	-5	2	-4	39*
COc1cc(C(=O)c2ccccc2)c([N+](=O)[O-])cc1OC	-2	-9	-3	-22	-3
Cc1c(C(=O)OCC(=O)N2CC(=O)Nc3ccccc32)oc2ccc(Br)cc12	68*	-8	-9	0	-12
O=C(O)CC/C(=N\Nc1ccc(S(=O)(=O)N2CCOCC2)cc1[N+](=O)[O-])c1cccs1	2	-42	-16	3	67*
O=C(/C=C/c1ccc(F)cc1)NC(=S)Nc1ccccc1	1	7	-6	-1	12
CN[C@H]1C[C@H]2c3[nH]c4cccc(-c5cccc(F)c5)c4c3CCN2C(=O)[C@H]1[C@H](C)O	·	-6	·	·	·
COc1ccc(-c2cc(-c3ccccc3)n3ncnc3n2)cc1	-7	1	170*	2	33*
CCOC(=O)c1ccccc1NC(=O)c1cc2sccc2n1C	1	3	7	-2	32*
O=C(/C=C/c1cccnc1)/C=C/c1cccnc1	·	-1	0	·	33*
Cc1nc(NC(=O)/C=C/c2ccco2)sc1C	25	-2	0	0	32*
CCN(CC)c1ccc2c(c1)oc(=O)c1c(Cl)cc(=O)oc12	31	·	4	·	35*
CS(=O)(=O)Nc1ccc(-c2cccc3nccn23)cc1	·	-7	162*	·	9
CCN(CC)C(=O)c1sc(NC(=O)c2ccc3c(c2)OCO3)c(C#N)c1C	5	-10	0	1	12
Cc1cc(N2CCOCC2)nc2ccc(NC(=S)NCc3ccc4c(c3)OCO4)cc12	-9	-12	11	2	1
Cc1c(Cl)c(=O)oc2cc(OCC(=O)N3CCCC(C)C3)ccc12 (centres undefined)	·	-15	+	·	17
O=C(N/N=C/C=C\c1ccccc1[N+](=O)[O-])c1ccccn1	-12	-21	-1	0	12
COC(=O)Cc1c(C)c2ccc(OCC(=O)N(C)C)cc2oc1=O	-2	-6	138*	3	20
C=CCN1[C@H](C#N)[C@@H](c2ccccc2)[C@H]1CO	·	-5	·	·	·
Cc1oc2c(c(C)cc3oc(=O)c(CC(=O)N[C@@H](CCCNC(N)=O)C(=O)O)c(C)c32)c1C	-8	-6	11	-14	5
O=C(COc1ccc2ccccc2c1Br)NNC(=O)Nc1ccccc1	4	7	0	1	10
CCCc1sc(N/N=C/c2ccccn2)nc1-c1ccc(F)cc1	61*	·	-2	0	7
Cc1cc(N/N=C/c2ccc(O)cc2O)nc(N2CCOCC2)n1	11	-6	-8	-3	69*
CNC(=O)c1cc2c(=O)n3cc(C)ccc3nc2n(C(C)C)c1=N	7	-8	+	-406	11
SMILES	BJeLR lethal	PrPC TRFRET	FBA Mtb inh	RecA intein inh	GDH-TPI inh
C[N+]1=C(/C=C/Nc2ccccc2Cl)C(C)(C)c2ccccc21	-4	9	0	4	36*
CCN1C(=O)C(=Cc2cccc(OC)c2Oc2ccc([N+](=O)[O-])cc2[N+](=O)[O-])SC1=S	94*	-3	-2	14	3
Cc1nc(SCC(=O)O)c2oc3ccccc3c2n1	3	-2	1	-1	8
CCOC(=O)CN1C(=O)/C(=C/c2cccc(Br)c2)Oc2ccccc21	-10	-5	6	-2	-1
COc1cc2c(cc1OC)C(C(=O)O)C(c1ccc3c(c1)OCO3)N(C)C2=O (centres undefined)	·	3	·	·	·
CC1=CS/C(=C(/C#N)C(=O)NCc2ccco2)N1c1ccccc1	11	3	-1	-5	51*
Cc1ccc(S(=O)(=O)Nc2ccccc2C(=O)N2CCOCC2)cc1	-6	-7	6	0	-3
Cn1c(=O)c2cc(NC(=O)NCCc3ccccc3)ccc2n1Cc1cccc(C(F)(F)F)c1	·	6	130*	·	6
CC(C)(C)OC(=O)N[C@@H]1C=CC(=O)C1	·	-1	·	·	·
C[C@H]1COc2cc(N3CCSCC3)ccc2S(=O)(=O)N1C	·	6	·	·	·
O=C(O)C1CCCC[C@H]1C(=O)Nc1ncc([N+](=O)[O-])s1 (some centres undefined)	·	-42	-1	·	31*
COc1cccc(-n2c(O)c(C=Nc3c(C)n(C)n(-c4ccccc4)c3=O)c(=O)[nH]c2=O)c1	1	5	-2	-8	21
CSc1nc(N)c(C#N)c(-c2ccc(Cl)cc2)c1C#N	1	7	4	1	33*
Cc1ccc(-n2c(SCC(=O)Nc3ccc(OCc4ccccc4)cc3)nnc2-c2ccco2)cc1	·	-3	·	·	·
CNC(=O)N(O)C1N(/N=C/c2ccccc2O)C(=S)SC1(C)C (centres undefined)	-8	1	0	-9	36*
CSc1nc2c(=O)[nH]cnc2s1	·	9	·	·	·
CC(C)CCN(C)C1CCN(C(=O)Nc2ccc(Cl)cc2)CC1	·	2	·	·	·
CCCCN1C=CC(=C2C(=O)c3ccccc3C2=O)C=C1	65*	-29	0	5	3
N#CCc1ccc(-c2cccc3nccn23)cc1	·	-11	+	·	8
CC(C)NC(=S)N/N=C/c1ccc(C(C)(C)C)cc1	-21	5	-4	1	9
CCc1ccc(N=C2NC(=O)/C(=C/c3ccc(OCC(=O)O)cc3)S2)cc1	-4	-7	-2	10	40*
CC(c1ccc(Cl)cc1)N(CCN(C)C)c1ccccn1 (centres undefined)	·	-8	·	·	·
CC(=O)N(C)c1ccc(NC(=S)NC(=O)/C=C/c2ccco2)cc1	-5	-20	-7	0	40*
CN(C)c1ccc(/C=N/n2c(COc3ccccc3)n[nH]c2=S)cc1	-1	7	0	0	35*
COC(=O)C1=C(C)N(Cc2ccccc2C(F)(F)F)C(=NCC2CC2)NC1CCc1ccccc1 (centres undefined)	·	2	·	·	·
O=C(Nc1ccc2nc(-c3cccs3)[nH]c2c1)c1ccco1	5	-7	9	5	36*
Cc1ccc2nc(-c3ccc(NC(=O)CSc4nnc(-c5cc(-c6ccc(F)cc6)n[nH]5)n4N)cc3)sc2c1	·	-5	·	·	·
Cc1cc(C)[n+](-c2ccc(F)cc2)c2[nH]c(=O)[nH]c(=O)c12	-10	-2	+	0	19

Screens from PubChem BioAssay.
